The text below walks through data of PubChem BioAssay AID1745853 (National Center for Advancing Translational Sciences (NCATS), 2022).

What all share (test): Primary Screen for Target Class Profiling of Small Molecule Inhibitors of Methyltransferases
For assay [1], the target named is Catechol O-methyltransferase (Homo sapiens) (UniProt P21964). Particulars: purified enzyme, MTase-Glo SAH luminescence; activity change, negative = inhibition: at 40 µM, stronger effect = lower value; outcome: 40 uM. The source says: (§1) PI: Matthew D. Hall Ph.D. and Quinlin M. Hanson Ph.D.
Catechol O-methyltransferase (Homo sapiens), sequence (P21964 whole entry, looked up): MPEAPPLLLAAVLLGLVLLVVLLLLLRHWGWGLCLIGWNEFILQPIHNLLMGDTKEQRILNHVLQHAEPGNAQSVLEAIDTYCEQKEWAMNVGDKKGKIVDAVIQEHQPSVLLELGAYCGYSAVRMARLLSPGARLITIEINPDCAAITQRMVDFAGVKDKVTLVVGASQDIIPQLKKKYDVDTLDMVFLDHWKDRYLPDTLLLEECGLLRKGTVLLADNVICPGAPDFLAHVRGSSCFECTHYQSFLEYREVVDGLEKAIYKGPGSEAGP
(§2) National Center for Advancing Translational Sciences (NCATS)
(§3) National Institute of Health (NIH), Rockville, MD
(§4) Target class profiling (TCP) is a chemical biology approach amenable to investigating understudied biological targets. TCP is achieved by developing a generalizable assay platform and applying it to screen a curated set of compound libraries against representative members of a target class. Small molecule methyltransferases (SMMTase) are a subclass of methyltransferase that act on metabolites to modulate signaling pathways, metabolize xenobiotics, or balance the available methyl pool. We screened four curated libraries totaling 27,574 unique compounds against the SMMTases nicotinamide N-methyltransferase (NNMT), phenylethanolamine N-methyltransferase (PNMT), histamine N-methyltransferase (HNMT), glycine N-methyltransferase (GNMT), catechol O-methyltransferase (COMT), and guanidinoacetate N-methyltransferase (GAMT). The data generated by this TCP can be leveraged for informed tool molecule development. For example, in the associated publication we identified a chemotype of HNMT-selective inhibitors. Additionally, we identified a putative SMMTase-selective inhibitor with potential as a tool molecule for studying broader methyltransferase biology.
(§5) High-through put screening assays were developed at the National Center for Advancing Translational Science (NCATS) for the enzymes NNMT, PNMT, HNMT, GNMT, COMT, and GAMT. Enzymatic activity was measured as a function of SAM cofactor conversion using the MTase Glo kit (Promega) for all enzymes. All assays were performed in 1536-well format with substrates and SAM concentrations at KM values. Enzyme concentration and assay timing were optimized for 10-20% SAM conversion. Initial screening of 27,574 compounds was done as single-point assays using the highest compound concentration (40 uM). […] These compounds were replated in 11-point dose response and assayed against NNMT, PNMT, HNMT, GNMT, COMT, GAMT, and a counter-assay. The IC50 and efficacy (maximal response) values were determined for each dose-response curve. These values are also accounted for in the area under the curve (AUC) values.
(§6) PROTOCOL TABLE (as described by Inglese J, Shamu CE and Guy RK. 2007)
(§7) SEQUENCE No. (e.g., 1, 2, 3, etc.); […] (e.g., Cells, Incubation, Reagent, etc.); VALUE; DESCRIPTION.
(§8) 1; Reagent; 2 uL; SMMTase Enzyme (2x) in reaction buffer, columns 1- 48.
(§9) 2; Reagent; 1 uL; SAM (4x) in reaction buffer, columns 1-48.
(§10) 3; Controls; 23 nL; DMSO in column 4; sinefungin in DMSO (0 uM - 40 uM) in 7-point 1:2 dilution series (n = 2) in column 2.
(§11) 4; Compounds; 23 nL; Columns 5-48.
(§12) 5; Reagent; 1 uL; Substrate (4x) in reaction buffer, columns 2-48.
(§13) 6; Time; 20-30 min; Incubation.
(§14) 7; Reagent; 1 uL; MTase-Glo reagent (5X), columns 1-48.
(§15) 8; Time; 30 min; Incubation.
(§16) 9; Reagent; 5 uL; MTase-Glo Detection reagent, columns 1-48.
(§17) 10; Time; 30 min; Incubation, luminescence evolution.
(§18) 11; Detection; Luminescence; ViewLux uHTS Microplate Imager (PerkinElmer).
(§19) NOTES (numbers refer to Sequence numbers above)
(§20) 1, 2, 5. White Medium Binding Greiner 1536-well plates (Cat #789175-F, Greiner Bio-One, Monroe, NC); Reaction buffer: 50 mM Tris, pH 8.0, 3 mM MgCl2, 1 mM EDTA, 50 mM NaCl, 1 mM DTT, and 0.1 mg/mL BSA. Evaporation was prevented by covering assay plates with metal lids containing holes to allow gas diffusion.
(§21) 1. Six SMMTase were profiled: HNMT, GNMT, PNMT, COMT, NNMT, GAMT
(§22) 5. The corresponding substrate was used for each enzyme: HNMT - 5.3 uM Histamine; GNMT - >500 uM Glycine; PNMT - 16.2 uM Norephinephrine; COMT - 13.7 uM Norephinephrine; NNMT - 3.8 uM Nicotinamide; GAMT - 2.5 uM Guanidinoacetate.6, 8, 10. Room temperature
(§23) 6. Final reaction conditions: 10 nM COMT, 5 uM SAM, 15 uM norepinephrine, 50 mM Tris, pH 8.0, 3 mM MgCl2, 1 mM EDTA, 50 mM NaCl, 1 mM DTT, and 0.1 mg/mL BSA; refer to tables 2 and S1 for specific timing.
8. […]

Assay [2] concerns the target Glycine N-methyltransferase (Homo sapiens) (UniProt Q14749). The following applies: purified enzyme, MTase-Glo SAH luminescence; measured here: GNMT inhibition; at 40 µM; stronger effect = lower value.
From the text: as §1, §2, §3, §4, §5, §6, §7, §8, §9, §10, §11, §12, §13, §14, §15, §16, §17, §18, §19, §20, §21, §22, §23
8. […]

The target in assay [3] is Guanidinoacetate N-methyltransferase (Homo sapiens) (UniProt Q14353). Particulars: purified enzyme, MTase-Glo SAH luminescence; measured here: GAMT inhibition; at 40 µM; stronger effect = lower value.
From the text: as §1, §2, §3, §4, §5, §6, §7, §8, §9, §10, §11, §12, §13, §14, §15, §16, §17, §18, §19, §20, §21, §22, §23
8. […]

Assay [4] deals with Histamine N-methyltransferase (Homo sapiens) (UniProt P50135). The following applies: purified enzyme, MTase-Glo SAH luminescence; measured here: HNMT inhibition; at 40 µM; stronger effect = lower value.
Histamine N-methyltransferase (Homo sapiens), sequence (P50135 whole entry, looked up): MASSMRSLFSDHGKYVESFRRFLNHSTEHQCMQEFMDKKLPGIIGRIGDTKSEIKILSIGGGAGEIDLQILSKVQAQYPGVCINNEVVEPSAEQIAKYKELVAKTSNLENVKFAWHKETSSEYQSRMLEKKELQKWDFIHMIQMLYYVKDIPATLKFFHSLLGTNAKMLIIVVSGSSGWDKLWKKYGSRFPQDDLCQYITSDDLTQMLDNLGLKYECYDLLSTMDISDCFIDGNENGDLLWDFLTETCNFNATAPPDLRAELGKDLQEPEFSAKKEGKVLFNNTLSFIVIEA
From the text: as §1, §2, §3, §4, §5, §6, §7, §8, §9, §10, §11, §12, §13, §14, §15, §16, §17, §18, §19, §20, §21, §22, §23
8. […]

The target in assay [5] is Nicotinamide N-methyltransferase (Homo sapiens) (UniProt P40261). The following applies: purified enzyme, MTase-Glo SAH luminescence; measured here: NNMT inhibition; at 40 µM; stronger effect = lower value.
Nicotinamide N-methyltransferase (Homo sapiens), sequence (P40261 whole entry, looked up): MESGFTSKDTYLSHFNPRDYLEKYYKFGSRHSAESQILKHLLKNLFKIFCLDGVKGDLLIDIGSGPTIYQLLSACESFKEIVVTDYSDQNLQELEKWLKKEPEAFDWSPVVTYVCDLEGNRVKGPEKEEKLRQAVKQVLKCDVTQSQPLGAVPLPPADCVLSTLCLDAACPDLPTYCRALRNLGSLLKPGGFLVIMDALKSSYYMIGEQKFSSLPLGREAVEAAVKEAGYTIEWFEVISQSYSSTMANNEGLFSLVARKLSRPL
From the text: as §1, §2, §3, §4, §5, §6, §7, §8, §9, §10, §11, §12, §13, §14, §15, §16, §17, §18, §19, §20, §21, §22, §23
8. […]

For assay [6], the target named is Phenylethanolamine N-methyltransferase (Homo sapiens) (UniProt P11086). The following applies: purified enzyme, MTase-Glo SAH luminescence; measured here: PNMT inhibition; at 40 µM; stronger effect = lower value.
Phenylethanolamine N-methyltransferase (Homo sapiens), sequence (P11086 whole entry, looked up): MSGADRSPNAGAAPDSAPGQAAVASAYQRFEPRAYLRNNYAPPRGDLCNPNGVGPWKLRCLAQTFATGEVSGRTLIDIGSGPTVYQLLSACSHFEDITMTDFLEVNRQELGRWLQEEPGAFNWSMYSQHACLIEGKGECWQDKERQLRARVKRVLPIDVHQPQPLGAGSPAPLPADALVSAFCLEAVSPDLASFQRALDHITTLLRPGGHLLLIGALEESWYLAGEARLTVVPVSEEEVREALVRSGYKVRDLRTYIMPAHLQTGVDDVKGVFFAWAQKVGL
From the text: as §1, §2, §3, §4, §5, §6, §7, §8, §9, §10, §11, §12, §13, §14, §15, §16, §17, §18, §19, §20, §21, §22, §23
8. […]

In all, about 25,000 compounds went through this assay and about 970 (3.9%) were called active. About 8% were inconclusive and are not listed. The rule behind the calls is not given here. Shown is part of a subset that was picked to be rich in actives.
% is set by controls: 0 for no effect and ±100 for the full control effect.

Glycine N-methyltransferase (Homo sapiens), sequence (Q14749 whole entry, looked up): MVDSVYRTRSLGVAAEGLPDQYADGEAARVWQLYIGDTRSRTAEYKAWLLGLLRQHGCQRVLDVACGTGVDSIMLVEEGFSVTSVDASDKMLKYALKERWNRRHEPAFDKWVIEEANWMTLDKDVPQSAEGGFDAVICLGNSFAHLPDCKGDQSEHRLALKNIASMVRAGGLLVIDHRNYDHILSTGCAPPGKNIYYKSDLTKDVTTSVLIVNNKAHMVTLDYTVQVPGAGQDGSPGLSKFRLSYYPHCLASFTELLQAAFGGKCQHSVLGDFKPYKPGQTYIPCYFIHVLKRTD

`Cc1ccc(COc2ccc3c(-c4ccccc4)cc(=O)oc3c2)cc1`: the activity change, negative = inhibition in assay [1] is 1.55% (inactive); in assay [2], -1.02%; in assay [3], 8.91%; in assay [4], 3.98%; in assay [5], 6.08%; in assay [6] it was -3.92%.
On to `CC(C)n1c(=O)c2ccc(C(=O)NC3CCCCC3)cc2n2c(=O)n(CC(=O)NC3CCCCC3)nc12`, for which the activity change, negative = inhibition is -2.65% (inactive) in assay [1]; -0.578% in assay [2]; -0.047% in assay [3]; 2.13% in assay [4]; -1.76% in assay [5]; -1.89% in assay [6].
For the compound `Cc1noc(C)c1S(=O)(=O)NCCC1CN(c2cnn(C)c(=O)c2)CCO1` (centres undefined), the activity change, negative = inhibition in assay [1] was 4.53% (inactive); in assay [2] it was -1.17%; in assay [3], -2.35%; in assay [4] it was 0.773%; in assay [5] it was -1.18%; in assay [6] it was 5.68%.
As for `Cn1nccc1C(=O)NC1CCCN(c2cc(N3CCCC3)ncn2)C1` (centres undefined), the activity change, negative = inhibition was -8.51% (inactive) in assay [1]; -8.51% in assay [2]; -10.5% in assay [3]; -21.6% in assay [4]; -17.7% in assay [5]; -11.9% in assay [6].
For `CC1(C)[C@H](Cc2cc(-c3ccccc3)on2)C[C@@H]1NCC1CC1`, the activity change, negative = inhibition in assay [1] is -5.01% (active); in assay [2] it was -5.31%; in assay [3], -6%; in assay [4], -40.7%; in assay [5], -19.5%; in assay [6], -50.1%.
Take `COC1CCN(CC2CCCCCN2C(=O)NCc2ccc(F)cc2)CC1` (centres undefined): the activity change, negative = inhibition in assay [1] was 0.269% (inactive); in assay [2], -0.541%; in assay [3], -1.47%; in assay [4] it was 0.992%; in assay [5] it was 0.892%; in assay [6], -1.43%.
`FC(F)(F)c1cccc(C2=NOC3(CCCN(CC4CCCCC4)C3)C2)c1` (centres undefined): the activity change, negative = inhibition in assay [1] is -1.26% (inactive); in assay [2], -2.05%; in assay [3], 2.98%; in assay [4] it was 1.38%; in assay [5], -6.62%; in assay [6] it was 6.26%.
In the case of `NCCCC(=O)N1CCN(C2CCNCC2)C(=O)C1`, the activity change, negative = inhibition in assay [1] was -0.26% (inactive); in assay [2], -0.497%; in assay [3], -3.99%; in assay [4] it was 1.59%; in assay [5] it was -1.96%; in assay [6], 0.025%.
Regarding `Cn1c(=O)c2ccc(C(=O)NC3CCCCC3)cc2n2c(SCc3cccc(Cl)c3)nnc12`, the activity change, negative = inhibition in assay [1] was 2.97% (inactive); in assay [2] it was 2.72%; in assay [3], 0.691%; in assay [4], 2.66%; in assay [5], 1.84%; in assay [6] it was 5.9%.
For the compound `CCCS(=O)(=O)N1CCCC(OCc2noc(C3CCOCC3)n2)C1` (centres undefined), the activity change, negative = inhibition in assay [1] was -3.2% (inactive); in assay [2] it was -4.75%; in assay [3], -6.9%; in assay [4], -3.01%; in assay [5], -9.35%; in assay [6] it was -7.82%.
On to `CC(C)CCN1CC2(CCCN(C(=O)c3ccn(C)c(=O)c3)C2)CCC1=O` (centres undefined), for which the activity change, negative = inhibition in assay [1] is -31.2% (active); in assay [2] it was -57.8%; in assay [3], -45.1%; in assay [4], -13.3%; in assay [5], -17.7%; in assay [6], -27%.
Regarding `COc1ccc(S(=O)(=O)N2CCCCC2c2n[nH]c(C)n2)cc1` (centres undefined), the activity change, negative = inhibition in assay [1] was 12.4% (inactive); in assay [2], 15.6%; in assay [3], 2.87%; in assay [4] it was 11.2%; in assay [5], 10.1%; in assay [6] it was 11.2%.
As for `CCNC(=O)C#Cc1ccc2c(C(=Nc3ccc(CN(C)C)cc3)c3ccccc3)c(O)[nH]c2c1`, the activity change, negative = inhibition was -18.4% (active) in assay [1]; -35.9% in assay [2]; -5.11% in assay [3]; -64.7% in assay [4]; -34.2% in assay [5]; -13.1% in assay [6].
With `CCNc1ccnc(N2C[C@H]3CN(C(=O)N(C)C)C[C@@]3(C(=O)O)C2)n1`, the activity change, negative = inhibition was 1.84% (inactive) in assay [1]; 0.021% in assay [2]; 1.18% in assay [3]; 0.65% in assay [4]; 1.12% in assay [5]; -1% in assay [6].
